Data on 52 compounds can be found in ChEMBL document CHEMBL4808148, “HDAC6 screening dataset using tau-based substrate in an enzymatic assay yields selective inhibitors and activators” (2021).

Hit rate of the full screen: of about 5,600 compounds, about 390 (7%) showed an effect of 50% or more. For the sample, strong results were picked, then their nearest neighbours and some compounds at random.

The experiment deals with T1, Protein deacetylase HDAC6 (Homo sapiens) (UniProt Q9UBN7).
T1 sequence (whole entry): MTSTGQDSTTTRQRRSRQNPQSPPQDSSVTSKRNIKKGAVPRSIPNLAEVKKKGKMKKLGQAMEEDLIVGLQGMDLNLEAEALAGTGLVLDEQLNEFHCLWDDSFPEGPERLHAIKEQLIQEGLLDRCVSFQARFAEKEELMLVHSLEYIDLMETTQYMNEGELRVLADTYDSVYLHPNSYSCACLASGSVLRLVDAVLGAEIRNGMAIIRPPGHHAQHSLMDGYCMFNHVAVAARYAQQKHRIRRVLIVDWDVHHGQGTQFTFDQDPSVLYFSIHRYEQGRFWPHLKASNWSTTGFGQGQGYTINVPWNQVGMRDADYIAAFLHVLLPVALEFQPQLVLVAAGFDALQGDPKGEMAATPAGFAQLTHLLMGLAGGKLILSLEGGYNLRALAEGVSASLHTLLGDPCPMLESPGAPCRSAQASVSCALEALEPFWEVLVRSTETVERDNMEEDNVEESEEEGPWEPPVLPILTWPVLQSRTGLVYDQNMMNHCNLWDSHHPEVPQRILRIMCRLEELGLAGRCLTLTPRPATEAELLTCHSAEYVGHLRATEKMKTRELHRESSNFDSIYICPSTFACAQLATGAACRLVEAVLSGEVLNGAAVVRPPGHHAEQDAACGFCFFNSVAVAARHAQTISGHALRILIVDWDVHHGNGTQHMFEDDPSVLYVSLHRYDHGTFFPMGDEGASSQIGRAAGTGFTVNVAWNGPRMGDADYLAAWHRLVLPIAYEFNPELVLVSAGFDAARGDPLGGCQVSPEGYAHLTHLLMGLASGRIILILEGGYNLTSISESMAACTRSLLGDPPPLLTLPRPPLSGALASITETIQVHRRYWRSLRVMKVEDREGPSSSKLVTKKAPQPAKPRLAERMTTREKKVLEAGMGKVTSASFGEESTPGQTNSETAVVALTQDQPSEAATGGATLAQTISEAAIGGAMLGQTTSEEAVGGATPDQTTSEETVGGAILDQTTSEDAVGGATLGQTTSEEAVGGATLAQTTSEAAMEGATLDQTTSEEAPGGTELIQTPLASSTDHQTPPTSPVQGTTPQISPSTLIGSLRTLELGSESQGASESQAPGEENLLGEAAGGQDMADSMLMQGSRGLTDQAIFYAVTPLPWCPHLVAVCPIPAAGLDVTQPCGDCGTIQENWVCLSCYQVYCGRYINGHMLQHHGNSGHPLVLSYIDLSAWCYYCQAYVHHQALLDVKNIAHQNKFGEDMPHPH
The conditions noted are these: at 10 µM.
A word on the inhibition: it is the relative decrease from the control value, in per cent. With `CNC(=O)COC(=O)NCCC1CCN(c2cccc(C)n2)CC1`, the inhibition amounted to 23.1%.
The value for `Cc1[nH]cnc1-c1ccc(Cl)cc1` was 80.5%; that for `Cc1nc[nH]c1CCN` was 0.18%.
On to `CCn1c(O)nnc1-c1ccc(Cl)cc1`, for which the inhibition worked out at 4.14%.
Turning to `C[C@]12CCC(=O)C[C@@H]1CC[C@@H]1[C@@H]2CC[C@]2(C)[C@@H](O)CC[C@@H]12`, the inhibition was 6.85%.
The figure for `O=C(/C=C/c1ccc2ccccc2n1)c1ccncc1` is 91.9%.
The figure for `O=C(/C=C/c1ccc2ccc(C(F)(F)F)cc2n1)c1ccncc1` is 36.8%; for `CC(C)Oc1ccc(-c2nc(-c3cccc4c3CCC4NCCC(=O)O)no2)cc1C#N` (configuration not stated) it is 25.6%; for `CC(CC(c1ccccc1)c1ccccc1)NC(C)(C)C` (configuration not stated) it is 13.9%.
As for `C[C@@]1(O)[C@H](O)[C@@H](CO)O[C@H]1n1cnc2c(NC3CCCC3)nc(Cl)nc21`, the inhibition was -7.46%.
For the compound `Nc1ccn([C@H]2CO[C@@H](CO)S2)c(=O)n1`, the inhibition came out at 9.97%.
The value for `CC1(O)C(O)C(CO)OC1n1ccc(N)nc1=O` (configuration not stated) was 50.8%; that for `C[S+](CC[C@H](N)C(=O)[O-])C[C@H]1O[C@@H](n2cnc3c(N)ncnc32)[C@H](O)[C@@H]1O` (some centres not stated) was 5.35%.
The value for `Cc1cccc(Oc2cnc(=O)[nH]c2)c1` was 16.9%.
The figure for `O=C(NCc1ccccc1)c1csc(Nc2ccncn2)n1` is 44.2%.
In the case of `Cc1c[nH]c2ncnc(N3CCC(CN)(C(=O)Nc4cccc(OC(=O)N(C)C)c4)CC3)c12`, the inhibition was 25.2%.
The value for `Cc1cccc(/C=N/Nc2cc(N3CCOCC3)n3nc(-c4ccncc4)cc3n2)c1` was -1.46%; that for `CC1(CN)Cc2ccccc2C1` was 0.58%.
Regarding `Brc1cc2c(cc1[C@@H]1Nc3ccccc3[C@@H]3C=CC[C@@H]31)OCO2.Brc1cc2c(cc1[C@H]1Nc3ccccc3[C@H]3C=CC[C@H]31)OCO2`, the inhibition is 2.38%.
In the case of `O=C(O)Cc1ccc2c(c1)C(=O)c1ccccc1CO2`, the inhibition came to 75%.
The figure for `O=C(O)Cc1ccc(OCc2ccccc2)c(Cl)c1` is -0.75%.
On to `O=C(O)c1ccc(N2N=C(Cc3ccccc3)/C(=C\c3ccc(-c4ccccc4F)o3)C2=O)cc1`, for which the inhibition turned out to be 5.2%.
The figure for `CC(C)OC(=O)N[C@H]1Cc2c(n(Cc3ccccn3)c3ccc(C#N)cc23)C1` is -8.91%; for `CC(C)(C)c1ccc(O)cc1` it is 17.6%.
The value for `CC(C)(C)c1ccc(-c2nc3ccccc3[nH]2)cc1` was 105%; that for `C#CCC(Cc1cnc2nc(N)nc(N)c2n1)c1ccc(C(=O)N[C@@H](CCC(=O)O)C(=O)O)cc1` (some centres not stated) was 30%.
The value for `Oc1cc(CNC(=S)/C=C/c2cc(O)c(O)c(Br)c2)cc(O)c1O` was 36%.
Turning to `COC(=O)c1ccc(N2CCN(C)CC2)c(NC(=O)c2cccc(OC)c2)c1`, the inhibition was 5.02%.
As for `COc1ccc(N(C(=O)Oc2c(C)cccc2C)c2ccnc(Nc3ccc(N4CCN(C)CC4)cc3)n2)c(OC)c1`, the inhibition worked out at 102%.
The figure for `COc1cc(N2CCN(C)CC2)ccc1Nc1ncc2c(n1)N(C)c1ccccc1C(=O)N2C` is 0.79%; for `Cn1c(C#N)ccc1-c1ccc2c(c1)C(C)(C)OC(=S)N2` it is 12.5%.
The value for `O=C(Nc1cc(C(F)(F)F)cc(C(F)(F)F)c1)c1cc(Cl)ccc1O` was 3.28%.
The value for `CC(=O)NCCNc1cc(Cl)nn2c(-c3cccc(S(=O)(=O)N(C)C)c3)c(C)nc12` was 15.6%; that for `CC(C)CN(C[C@@H](OP(=O)(O)O)[C@H](Cc1ccccc1)NC(=O)O[C@H]1CCOC1)S(=O)(=O)c1ccc(N)cc1` was 7.63%; that for `CCCN(CCC)C(=O)Cc1c(-c2ccc(Cl)cc2)nc2ccc(Cl)cn12` was -6.78%.
In the case of `CC1=CC(=C(c2ccc(N)cc2)c2ccc(N)cc2)C=CC1=N`, the inhibition stood at 57.5%.
The figure for `O=C(O)c1ccccc1NC(=O)C12CC3CC(CC(C3)C1)C2` is 8.92%.
The value for `O=C(NO)c1cnc(N2CCN(S(=O)(=O)c3ccc4ccccc4c3)CC2)nc1` was 102%; that for `COc1ccc(S(=O)(=O)N2CCCN(S(=O)(=O)c3ccc(OC)c(OC)c3)CC2)cc1OC` was 5.48%.
As for `O[C@@](Cc1nc(CC2(C(F)(F)F)CC2)c[nH]1)(c1ccc(-n2cccn2)cc1)C(F)(F)F`, the inhibition is -0.94%.
The figure for `O=C(O)CCc1ccc(NCc2cccc3c2CCCN3CCOc2ccccc2)cc1F` is 8.07%; for `OCCNC1CCCc2c1[nH]c1ccc(-c3ccccc3)cc21` (configuration not stated) it is 59.1%.
The value for `CCc1nc(C)ccc1O` was 3.81%; that for `N[C@@H](CSCC(=O)O)C(=O)O` was 17.8%.
The figure for `CC1(C)CC[C@]2(C(=O)O)CC[C@]3(C)[C@H](C(=O)C=C4[C@@]5(C)C=C(C#N)C(=O)C(C)(C)[C@@H]5CC[C@]43C)[C@@H]2C1` is 11.2%.
For `CN(C)/N=N/c1ccc(C(=O)O)cc1`, the inhibition turned out to be 26.9%.
The figure for `C=C1C[C@@]2(O)O[C@@]3(C[C@H]2C(C)C)[C@@H](C)CC[C@@H]13` is 20.2%.
On to `CC(C)(C)C(=O)NCCCC(=O)O`, for which the inhibition was 0.18%.
The value for `N=C1CCCN1Cc1[nH]c(=O)[nH]c(=O)c1Cl` was 55.5%; that for `COc1ccc(NS(=O)(=O)c2ccc(/N=N/c3ccc(O)c(C(=O)O)c3)cc2)nn1` was 35.8%.
The value for `Cc1cccc(C(=O)O)c1O` was 35.8%; that for `O=C(O)c1cc(/N=N/c2ccc(O)c(C(=O)O)c2)ccc1O` was 98.2%.
